# Source: PubChem BioAssay (NCI)
# Where “and” joins values, the source holds several entries; their conditions need not be identical. Identical values can stand only once. The panel holds about 83,000 compounds, 20% with a hit somewhere; the sample as a whole holds those more often.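 48-hour exposure, single concentration, 96-well plates; percent growth endpoint where 0 means no net growth. Active: below 10.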 Calls of active or inactive are those of the source.
# System: MCF7 breast
# Experiment: NCI-60 one-dose screen, 48 h (100 = growth as untreated, 0 = no growth, -100 = all killed)
# Details: 10 µM unless noted
row,Compound,growth
1,Cc1c2c(c(C)c3c[n+](C)ccc13)Oc1ccccc1O2,-33.4% [100 µM] (active) and -100% [100 µM] (active)
2,O=C(/C=C/c1ccccc1)CCC1C(=O)c2ccccc2C1=O,48% [100 µM] (inactive) and 57.5% [100 µM] (inactive)
3,C=C1C(=O)OC2CC3(C)CCCC(C)C3=CC12 (centres undefined),-91.8% [100 µM] (active) and -84.5% [100 µM] (active)
4,Cc1cc(O)c2c(c1)C(=O)C(c1c(C)cc3c(c1O)C(=O)C1OC1C3=O)=CC2=O (centres undefined),-64.5% [100 µM] (active) and -90% [100 µM] (active)
5,C=C(CO)C(=O)OC1CC(=C)C2CC(O)C(C)C2C2OC(=O)C(=C)C12 (centres undefined),73.2% [100 µM] (inactive) and -86.7% [100 µM] (active)
6,Cc1ccc(NC(=S)C#N)cc1Cl,-25.7% [100 µM] (active) and -100% [100 µM] (active)
7,CC1(C=O)CCC23COC4(CCC5C6(C)CCC(OC7OCC(OC8OC(CO)C(O)C(OC9OC(CO)C(O)C(O)C9O)C8OC8OCC(O)C(O)C8O)C(O)C7OC7OC(CO)C(O)C(O)C7O)C(C)(C)C6CCC5(C)C4(C)CC2O)C3C1 (centres undefined),-68.6% [100 µM] (active) and -39.6% [100 µM] (active)
8,Cc1ccc(/C=N/Nc2cc(C)c3cccc(C)c3n2)s1,-73.1% [100 µM] (active) and -100% [100 µM] (active)
9,CCOc1cc2c(cc1O)/C(=N\OC)C[C@@H]1[C@@H]2CC[C@]2(C)[C@@H](O)CC[C@@H]12,0.562% [100 µM] (active) and -100% [100 µM] (active)
10,COc1c(/C=C/C=O)cc2c(c1OC)OCO2,-30% [100 µM] (active) and -83.3% [100 µM] (active)
11,CCOc1ccc(NC(=O)/C(=N\N)C(C(=O)OC)c2nc3ccc(Cl)cc3[nH]c2=O)cc1 (centres undefined),73% [100 µM] (inactive) and 60.5% [100 µM] (inactive)
12,CC1=C(C2=C(C)C(=O)C(=O)c3cc(C)ccc32)c2ccc(C)cc2C(=O)C1=O,-55.4% [100 µM] (active) and -100% [100 µM] (active)
13,CC1=C(Cl)C[C@@H](/C(C)=C\Cl)O[C@@]1(O)C(Br)Br,19.3% [100 µM] (inactive) and -76.7% [100 µM] (active)
14,CC1(C)CCC2(C(=O)O)C(O)CC3(C)C(=CCC4C5(C)CCC(OC6OCC(O)C(O)C6OC6OCC(O)C(O)C6OC6OCC(O)C(OC7OC(CO)C(O)C(O)C7O)C6O)C(C)(C)C5CCC43C)C2C1 (centres undefined),76.4% [100 µM] (inactive) and 25.5% [100 µM] (inactive)
